Screens: PubChem BioAssay, National Center for Advancing Translational Sciences (NCATS)
An excerpt weighted towards active compounds, which were near 19% of everything screened.
Lassa entry inh – blocks Lassa virus binding to or entry into cells. AID 540256. Potency, µM (titrated, usually from 37.9 µM), inactives show at the top dose activity change, negative = inhibition, usual class: inhibitors. hit rate 1.2% among 300,000. Lassa virus pseudotype entry inhibition, cell reporter; calls by dose curve; tested in HEK293 cells; note: potency is the fitted concentration of half-maximal effect; % is set by controls: 0 for no effect and ±100 for the full control effect; nearly all actives have a fitted effect of over 50% in size
Pf growth 96h – P. falciparum growth inhibition at 96 hours; P. falciparum luciferase reporter growth, 96 h; Potency, µM (highest dose often 28.7 µM), for inactives: at the highest dose activity change, negative = inhibition, actives largely listed as inhibitors; hit rate 6.9% among 320,000; AID 504834; note: potency is the fitted concentration of half-maximal effect; % is set by controls: 0 for no effect and ±100 for the full control effect
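Readout is luminescence from an integrated firefly luciferase in P. falciparum. Red cells, 2% hematocrit and 0.05% parasitemia final, were cultured with compound through two parasite generations (96 hours) at 37 C, 5% CO2.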
MARV entry inh – inhibitors of Marburg virus binding or cell entry; Marburg virus pseudotyped entry inhibition, cell reporter; Potency, µM (series often up to 37.8 µM), inactives show top-dose activity change, negative = inhibition, usual class: inhibitors; hit rate 1.8% among 300,000; calls by dose curve; tested in HEK293 cells; note: potency is the fitted concentration of half-maximal effect; % is set by controls: 0 for no effect and ±100 for the full control effect
Pf growth 48h – inhibits P. falciparum growth in the first generation, 48 h | hit rate 5.9% among 310,000 | P. falciparum luciferase growth in erythrocytes, 48 h | Potency, µM (highest dose often 28.7 µM), for inactives: at the top dose activity change, negative = inhibition, usual class: inhibitors; note: potency is the fitted concentration of half-maximal effect; % is set by controls: 0 for no effect and ±100 for the full control effect
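Read-out is firefly luciferase luminescence from an integrated reporter in P. falciparum, so falling signal marks reduced parasite growth. Infected erythrocytes were at 2% hematocrit and 0.1% parasitemia (final) in Albumax-supplemented RPMI 1640.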
Cycloheximide cs – affects cycloheximide protein synthesis inhibition readout, counter-screen; cell reporter, cycloheximide protein synthesis inhibition counterscreen; max response, %; hit rate 12% among 300,000; in the data active = max response mostly above about 13%, no sharp cut-off; inactive = mostly below about 14%; note: read at 38.3 µM for the half of the compounds with a filed dose; 0% is about no effect
Shiga toxin inh – Shiga toxin inhibition. Vero cells, Shiga toxin protein synthesis inhibition reporter. hit rate 9.2% among 290,000. inhibition, % at 38.7 µM; in the data active = inhibition mostly above about 28%, no sharp cut-off; inactive = mostly below about 43%; note: 0% is about no effect
Numbers without * were called inactive; i = inactive; ? = inconclusive; · = not tested or not shown; [ ] = remark or other dose. Unless noted, calls come from the whole dose curve; as a rule, active = well fitted inhibition curve with a large enough effect; inconclusive = small, poorly fitted or top-dose-only effect, or another doubt; inactive = no such curve, though single readings can be large or run the other way.

SMILES	Lassa entry inh	Pf growth 96h	MARV entry inh	Pf growth 48h	Cycloheximide cs	Shiga toxin inh
Oc1c(N=NC(=S)Nc2ccccc2F)c2ccccc2n1Cc1ccc(F)cc1	·	?	·	2.1µM*	7	-3
O=C(Cc1ccccc1F)OCC(=O)N1CCc2ccccc21	-8%	11%	10%[46.1 µM]	87%	64*	97*
Cc1cc(/C=N/NC(=O)c2cccc([N+](=O)[O-])c2)c(C)n1-c1ccccc1	-3%	-1%	?	27%	34*	25
Cc1noc(C)c1CSCC(=O)Nc1cc(S(=O)(=O)N2CCOCC2)ccc1OCC(F)(F)F	-19%	?	12%	?	·	·
COc1ccc(-n2c(Cc3cccn3C)nnc2SCC(=O)Nc2cccc(Cl)c2)cc1	·	?	·	?	-2	-4
O=C(Nc1ccc2ccccc2c1)c1cccc(F)c1	·	i	·	184%	52*	90*
COc1ccc(Cc2nnc(NC(=O)c3cccc([N+](=O)[O-])c3C)s2)cc1	-15%	0.47µM*	-3%	57%	7	51
COc1cc(C(C)=O)ccc1Oc1ncnc2c1cnn2-c1ccc(F)cc1	-6%	177%	-1%	164%	54*	106*
Cc1ccc(NNC(=O)C(=O)N2CCCCC2)cc1	16%	0%	5%	17%	1	-10
CCCCc1nc2cc(C(=O)N(C)CCc3cn[nH]c3)ccc2o1	·	?	·	17%	51*	61*
COc1ccccc1/C=N/N1CCN(c2ccc(Cl)cc2)CC1	·	0%	·	-9%	6	·
CC(C)Cc1nc2ccccc2n1CCc1ccccc1	-3%	6.6µM*	?	9.3µM*	-6	-15
CCn1cc(C(=O)NC(=S)Nc2ccccc2[N+](=O)[O-])cn1	-29%[46.1 µM]	32%	-1%[46.1 µM]	-6%	35*	58*
O=C(Nc1nsc(-c2ccccc2)n1)c1ccc(F)cc1	·	?	·	166%	32*	74*
O=C(Nc1cccc(Cl)c1)Nc1nc(-c2ccccc2)cs1	·	?	·	0%	-1	17
CC(=O)C1=C(O)C(=O)N(c2ccc(S(=O)(=O)Nc3nccs3)cc2)C1c1ccc(F)cc1 (stereo unspecified)	9%	?	6%[46.1 µM]	4%	-4	-3
Cc1ccc(NC(=O)CNC(=O)N2CC(=O)Nc3ccccc32)cc1F	·	18%	·	9%	-2	-4
COc1ccccc1N1CCN(Cc2cc(COC(C)C)c3cccnc3c2O)CC1	?	·	4µM*	·	·	·
Cc1ccccc1NC1=C/C(=N\S(=O)(=O)c2cccs2)c2ccccc2C1=O	?	·	3.7µM*	0.093µM*	7	-26
COc1ccc(CCN=c2c([N+](=O)[O-])nn(-c3cccc(C)c3)n2O)cc1OC	·	0%	·	0%	2	9
O=C(NCc1ccco1)C(c1cccs1)N(Cc1ccccc1)C(=O)Cn1nnc2ccccc21 (stereo unspecified)	-15%	?	-13%	?	30*	49*
CSC(=Nc1ccccc1)Nc1ccccc1	-1%[46.1 µM]	-18%	2%[46.1 µM]	0%	3	16
COc1ccc(C(=O)N2CCCc3ccccc32)cc1	-1%	0.26µM*	0%	-11%	6	9
CCOc1ccc(C(=O)N(CN2CCCC2=O)c2cccc(Cl)c2)cc1	-13%	-4%	-9%[46.1 µM]	11%	-3	-6
COC(=O)c1c(NC(=O)C2CC2)sc(C(=O)Nc2ccccc2)c1C	0%	-1%	?	22%	25*	52*
SMILES	Lassa entry inh	Pf growth 96h	MARV entry inh	Pf growth 48h	Cycloheximide cs	Shiga toxin inh
Cc1ccc(S(=O)(=O)Nc2cc(S(=O)(=O)c3ccc(C)cc3)c(O)c3cccnc23)cc1	·	·	·	·	-2	-3
O=C(O)COc1ccc(-c2nccc(-c3ccccn3)n2)cc1	?	?	-14%[46.1 µM]	10%	6	20
COC(=O)c1ccccc1NC(=O)c1ccc2c(c1)C(=O)N(Cc1ccco1)C2=O	6%	·	0%	·	·	·
CCOc1ccccc1N(CC(=O)Nc1cccnc1)S(=O)(=O)c1ccc(C)cc1	0%	38%	5%[46.1 µM]	?	50*	160*
COc1ccccc1NC(=O)CSc1nnnn1-c1ccc(C(=O)O)cc1	14%	12µM*	?	38%	-2	-9
Cc1ccc2c(c1)N(C(=O)N1CCC(C(=O)NCc3ccccc3F)CC1)CC(C)O2 (stereo unspecified)	-16%[46.1 µM]	·	·	·	·	·
CCc1ccc(/C=C2\Oc3c(ccc(O)c3CN3CCN(C)CC3)C2=O)cc1	·	?	·	?	-1	-8
COC(=O)C/C=C\[C@@H](C)[C@@H](/C=N\OC[C@@H](O)COCc1ccco1)NS(=O)(=O)c1ccc(C)cc1	·	·	21%[14.2 µM]	·	·	·
COCCCC1CCN(Cc2nc(-c3ccccc3)no2)CC1	11%	0%	?	39%	23*	76*
O=C(COc1ccc(Br)cc1)N1CCN(Cc2c[nH]c3ccccc23)CC1	?	?	?	·	-3	-12
O=C(NCCN1CCOCC1)c1cnn2c(-c3ccccc3)cc(-c3ccccc3)nc12	-30%	10µM*	-29%	?	-3	-27
CCN(CC)c1ccc(NC(=O)OC)cc1	?	·	?	6%	8	31
CCC1(CC)NC(=O)N(CC(=O)N2CCN(c3ccccc3F)CC2)C1=O	·	1%	·	6%	·	·
CCOn1c(=O)c(-c2cc3ccccc3o2)[n+]([O-])c2ccccc21	14%	-55%	?	92%	47*	163*
O=C(CN1C(=O)NC2(CCCC2)C1=O)OCc1ccc(F)cc1	1%	19%	-1%[46.1 µM]	12%	·	·
CCOC(=O)COc1cc(N2C(=O)CSCC2=O)c(Cl)cc1Cl	5%	?	-1%	30%	0	-3
CCN(CC)CCNc1ncnc2c1sc1nc(N3CCOCC3)c3c(c12)CC(C)(C)SC3	4%	5.2µM*	-8%	?	-3	-9
Cc1cccc(C)c1OCC(=O)Nc1c(C(=O)c2ccccc2)oc2ccccc12	4%[46.1 µM]	·	-7%[46.1 µM]	·	·	·
O=C(c1cc2c(ccc3ccccc32)oc1=O)N1CCCC1	6%	15%	14%	5%	-1	-9
CCn1cc(C(=O)NCCc2ccc(Cl)cc2)c(=O)c2cc(S(=O)(=O)N(C)C)ccc21	·	?	·	?	2	-3
CCN(CCCNC(=O)C1CCN(C(=O)c2cc3sccc3n2C)CC1)Cc1ccccc1	·	?	·	?	-6	-5
CC1CCCCN1C(=O)CSc1nnc(-c2c[nH]c3ccccc23)o1 (stereo unspecified)	-2%	-26%	-3%	?	28*	75
Cc1ccc(C(=O)Nc2cccnc2Cl)cc1Cl	?	3%	?	144%	35*	·
COc1cc(NC(=O)c2c(OC)cccc2OC)ccc1NC(=O)c1cc2ccccc2o1	-20%[46.1 µM]	4%	?	81%	22*	·
COc1ccc(/C(N)=N/OC(=O)N2CCOCC2)cc1	?	?	?	?	6	34
